Compound activity from PubChem.
ATXN viability: viability counter-screen for ATXN expression inhibitors. S2 cells (HEK-293 line with an ATXN2-luciferase reporter) viability, CellTiter-Fluor protease fluorescence, 24 h. Potency, µM (series often up to 56.7 µM), actives largely listed as cytotoxic. 400,000 compounds, 0.49% hits; further: nearly all actives have a fitted effect of over 40% in size
HepG2 tox-1: HepG2 cytotoxicity, counter-screen for TGF-b inhibitors. HepG2 CAGA-GFP viability, ATP luminescence, 18 h. Potency, µM (top dose mostly 46.1 µM), actives largely listed as cytotoxic. 410,000 compounds, 0.76% hits
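CellTiter-Glo luminescence gave cytotoxicity after 18 hours at 37 degrees C. The cells were HepG2 CAGA-GFP in 1% FBS DMEM, stimulated with 500 pg/mL TGF-beta after compound addition. %Activity was normalised to no-cell wells (complete cell-killing) and DMSO (no toxicity), and curves were fitted and classified.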
ATXN2 expr inh: reduces ATXN2 reporter expression in HEK-293 cells | HEK-293 ATXN2-luciferase reporter, luminescence, 24 h | Potency, µM (series often up to 57 µM), usual class: inhibitors | 360,000 compounds, 0.72% hits; further: nearly all actives have a fitted effect of over 55% in size
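ATXN2-luciferase reporter cells (luciferase flanked by upstream and downstream ATXN2 gene portions) were treated 24 h at 37 °C with compounds at up to 57 uM. SteadyGlo luminescence gave expression; GF-AFC fluorescence gave viability.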
TGFb SMAD3 inh: blocks TGF-b signaling. HepG2 CAGA-GFP TGF-b/SMAD3 reporter, GFP fluorescence, 18 h; TGF-beta stimulated, 500 pg/mL final. Potency, µM (highest dose often 46.1 µM), most hits filed as inhibitors. 410,000 compounds, 1.2% hits; further: nearly all actives have a fitted effect of over 65% in size
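Per well, imaged GFP fluorescence of HEPG2 CAGA-GFP cells gives the signal; cells get compound, then TGF-beta (500 pg/mL final), 18 h at 37 degrees C; %Activity versus -TGF-beta and +DMSO controls.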
DRD3 antagonist: D3 dopamine receptor (human) antagonism; max response, negative = inhibition, %; 360,000 compounds, 2.5% hits; P35462; D3R cells, DiscoveRx beta-arrestin luminescence, antagonist mode; hits give low values; in the data active means max response below about -50%; inconclusive means no clear call, values can overlap the other calls
Target sequence (P35462 whole entry, looked up): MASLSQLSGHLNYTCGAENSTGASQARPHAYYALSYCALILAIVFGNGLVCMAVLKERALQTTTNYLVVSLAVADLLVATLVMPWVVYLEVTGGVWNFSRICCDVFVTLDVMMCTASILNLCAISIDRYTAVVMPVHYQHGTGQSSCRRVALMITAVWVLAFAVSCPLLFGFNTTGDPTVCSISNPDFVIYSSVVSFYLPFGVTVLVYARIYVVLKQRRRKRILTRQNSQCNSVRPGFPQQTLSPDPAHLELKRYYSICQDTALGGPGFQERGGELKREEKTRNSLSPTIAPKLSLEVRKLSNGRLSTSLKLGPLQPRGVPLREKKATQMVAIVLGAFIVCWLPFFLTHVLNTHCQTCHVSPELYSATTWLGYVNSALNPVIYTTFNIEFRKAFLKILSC
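Cells expressing the human receptor were seeded at 1500 cells/well, incubated overnight at 37 degrees C in 5% CO2, then exposed to library compounds with dopamine controls for 90 minutes at 37 degrees C before luminescent detection.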
DRD3 agonist: activates the human D3 dopamine receptor; P35462; D3R DiscoveRx beta-arrestin cells, luminescence, 90 min; max activation, %; 410,000 compounds, 0.58% hits; AID 652048; in the data active means max activation above about 30%
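Agonist-mode cell screen: cells plated at 1500/well and incubated overnight at 37 °C, then exposed to library compounds for 90 min at 37 °C. Detection reagent was added for 30–60 min at room temperature, and luminescence was read.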
TGFb CAGA inh: TGF-b pathway inhibition, cherry-pick retest | shares compounds with TGFb SMAD3 inh | HepG2 CAGA-GFP TGF-b reporter, GFP fluorescence, 18 h; cells stimulated with TGF-beta, 500 pg/mL | Potency, µM (series often up to 46.1 µM), most hits filed as inhibitors | 1,600 compounds, 63% hits | AID 720534; further: nearly all actives have a fitted effect of over 65% in size
HepG2 tox-2: HepG2 cytotoxicity, TGF-b inhibitor counterscreen | Potency, µM (titrated, usually from 46.1 µM), hits mostly inhibitors | 1,600 compounds, 27% hits | shares compounds with TGFb SMAD3 inh | HepG2 CAGA-GFP viability, ATP luminescence, 18 h; cells stimulated with TGF-beta, 500 pg/mL; further: nearly all actives have a fitted effect of over 70% in size
TGFb CCL64 inh: orthogonal confirmation of TGF-b inhibitors in CCL64 cells | shares compounds with TGFb SMAD3 inh | CCL64 CAGA-GFP reporter, TGF-b stimulated, GFP fluorescence, 18 h | 1,600 compounds, 41% hits | Potency, µM (doses to about 46.1 µM), actives largely listed as inhibitors; further: nearly all actives have a fitted effect of over 65% in size
TGFb COP inh: TGF-b inhibition validated with COP promoter; 1,600 compounds, 3% hits; Potency, µM (series often up to 46.1 µM), hits mostly inhibitors; shares compounds with TGFb SMAD3 inh; HepG2 COP-GFP TGF-b reporter, GFP fluorescence, 18 h; cells stimulated by added recombinant TGF-beta; AID 720537; further: nearly all actives have a fitted effect of over 70% in size
A number is an active result; i = inactive; ? = inconclusive; nt = no result given. Hits are enriched below; roughly 4.8% of the tested compounds scored in any of these assays. Unless noted, the call rests on the fitted dose curve; in most records, active means well fitted curve in the direction sought with a large enough effect; inconclusive means small, poorly fitted or top-dose-only effect, or another doubt; inactive means no such curve, though single readings can be large; an effect the other way counts as inactive or inconclusive.

SMILES	ATXN viability	HepG2 tox-1	ATXN2 expr inh	TGFb SMAD3 inh	DRD3 antagonist	DRD3 agonist	others
C[C@H](CO)N1C[C@H](C)[C@H](CN(C)C(=O)N[C@H](C)c2ccccc2)OCc2ccccc2-c2c(n(C)c3ccccc23)C1=O	?	i	i	i	i	i
Cc1ccc(Cl)cc1NC(=O)Cn1c(=O)oc2cc(S(=O)(=O)N3CCCCCC3)ccc21	nt	i	nt	?	nt	i
O=C(OCCN1CCCCC1)C(O)(c1ccccc1)c1ccccc1	nt	nt	nt	nt	nt	i
C[C@H]1COC(=O)[C@@H](Cc2ccc(F)cc2)CC/C=C/C[C@H](CC(=O)N(CCO)Cc2ccccc2)C(=O)N1	i	i	i	i	i	i
CN(C)C(=O)Oc1ccnc2cc(Cl)ccc12	i	i	i	i	i	i
CCCOc1ccc(C(=O)CCC(=O)NNC(=O)c2ccncc2)cc1	?	i	i	?	i	i
Cc1cccc(N(C)S(=O)(=O)c2cc(-c3cnc(C4CC4)o3)ccc2C)c1	i	i	i	?	nt	i
Cc1ccsc1C(=O)C1CCCN(Cc2cccc(OCCO)c2)C1 (configuration not stated)	i	i	i	i	?	i
CCCCn1nnnc1C(C1CC1)N1CCC(n2c(=O)[nH]c3ccccc32)CC1 (configuration not stated)	i	i	i	i	i	i
CCCC1CCCCN1 (configuration not stated)	i	nt	i	nt	nt	i
NC(Cc1ccccc1)c1csc(Nc2ccccn2)n1 (configuration not stated)	?	i	i	?	i	i
COc1ccc(-c2nn(-c3ccccc3)cc2C(=O)N2c3ccc(C)cc3C3CN(C)CCC32)cc1 (configuration not stated)	i	i	i	10µM	i	i	TGFb CAGA inh=i;HepG2 tox-2=i;TGFb CCL64 inh=?;TGFb COP inh=i
COc1ccc(CN2CCN(C(=O)Cn3c(=O)oc4cc(Cl)ccc43)CC2)c(OC)c1OC	?	i	nt	?	i	i
Clc1ccccc1CN1CCN(c2ccccc2)CC1	i	i	i	i	i	i
CC(=O)/C=C/c1ccccc1	i	i	i	i	i	i
O=C(Nc1ccccc1C(F)(F)F)c1cccn(Cc2ccccc2)c1=O	i	i	i	i	nt	i
CC(C)CCC(=O)O[C@H]1CC[C@H]2[C@@H]3CCC4=CC(=O)CC[C@]4(C)[C@H]3CC[C@]12C	nt	nt	nt	nt	nt	i
CCc1ccc(NC(=O)c2cnc3sc(N4CCCC4)nn3c2=O)cc1	nt	i	nt	?	nt	i
COc1ccc(C(O)P(=O)(OC2CCCCC2)c2ccc(N(C)C)cc2)cc1OC (configuration not stated)	i	i	i	?	i	i
COC(=O)C1=C(c2ccccc2OCc2ccccc2)C[C@@H]2CC[C@H]1N2C	?	i	i	i	i	i
CC1OC(OC2CC(O)C3(CO)C4C(O)CC5(C)C(C6=CC(=O)OC6)CCC5(O)C4CCC3(O)C2)C(O)C(O)C1O (configuration not stated)	?	i	0.006µM	1.1µM	i	i	TGFb CAGA inh=3.7µM;HepG2 tox-2=0.29µM;TGFb CCL64 inh=0.21µM;TGFb COP inh=i
CCCN(c1ccc(C(C)C)cc1)S(=O)(=O)c1ccc2c(c1)oc(=O)n2CC(=O)OCC	?	i	i	?	nt	i
COc1ccccc1CNc1nc(NCc2ccccc2SC)c2sccc2n1	?	i	?	?	i	i
CC(C)C[C@H](CN)CC(=O)O	nt	nt	i	nt	nt	i
Cc1cccc(-n2nc(C)c(C(=O)N3CCN(c4ccccc4)CC3)c2-n2cccc2)c1	nt	i	nt	?	nt	i
SMILES	ATXN viability	HepG2 tox-1	ATXN2 expr inh	TGFb SMAD3 inh	DRD3 antagonist	DRD3 agonist	others
CC(C)[C@H]1C(=O)N2CCC[C@H]2[C@]2(O)O[C@](NC(=O)[C@@H]3C[C@@H]4c5cccc6[nH]cc(c56)C[C@H]4N(C)C3)(C(C)C)C(=O)N12	?	nt	nt	nt	nt	i
COc1cc(OC)c(OC)cc1CN1CCN(C(=O)COc2ccc3ccccc3c2)CC1	i	i	i	i	i	i
O.O.O.O=C([O-])C(O)C(O)C(=O)[O-].O=C([O-])C(O)C(O)C(=O)[O-].[K+].[K+].[Sb].[Sb] (configuration not stated)	?	nt	nt	nt	nt	i
CC[C@H]1CN(C)C[C@@]2(C(=O)OC)Cc3c([nH]c4ccccc34)C(=O)C[C@@H]12	i	i	i	i	i	i
CN1CCC(N(C)c2nc(-c3ccccc3)nc3ccccc23)CC1	i	i	?	i	i	i
CO[C@@H](C)[C@](O)(C(=O)OCC1=CCN2CC[C@@H](O)[C@H]12)C(C)C	i	nt	nt	nt	nt	nt
